Measured values: PubChem BioAssay AID1851 (National Center for Advancing Translational Sciences (NCATS), 2009)
Screen size: about 16,000 compounds; about 5,100 (32%) were called active. Roughly 25% stayed inconclusive and do not appear here. The list shows a part of the results. Unmarked numbers belong to inactive results. Calls follow the shape of the dose curve; as a rule, active = well fitted curve in the direction sought with a large enough effect; inconclusive = small, poorly fitted or top-dose-only effect, or effect the other way; inactive = no such curve, though single readings can be large or run the other way.

Target: Cytochrome P450 3A4 (Homo sapiens) (UniProt P08684)
Sequence (P08684 whole entry, looked up): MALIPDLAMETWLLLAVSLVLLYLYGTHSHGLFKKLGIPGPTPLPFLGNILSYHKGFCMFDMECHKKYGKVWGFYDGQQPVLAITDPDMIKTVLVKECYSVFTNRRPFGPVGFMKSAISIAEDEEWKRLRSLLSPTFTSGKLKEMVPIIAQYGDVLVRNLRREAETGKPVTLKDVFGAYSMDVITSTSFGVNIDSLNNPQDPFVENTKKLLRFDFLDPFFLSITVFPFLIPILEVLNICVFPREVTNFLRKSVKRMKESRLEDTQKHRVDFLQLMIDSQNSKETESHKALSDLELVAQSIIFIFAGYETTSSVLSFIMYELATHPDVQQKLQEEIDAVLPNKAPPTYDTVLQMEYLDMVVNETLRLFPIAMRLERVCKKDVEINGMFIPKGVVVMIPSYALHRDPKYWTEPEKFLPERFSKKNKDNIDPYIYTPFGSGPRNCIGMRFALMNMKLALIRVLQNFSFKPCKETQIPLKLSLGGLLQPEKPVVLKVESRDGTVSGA
Experiment: Cytochrome panel assay with activity outcomes
Conditions: recombinant CYP, pro-luciferin dealkylation, luminescence, p450-cyp3a4; series mostly up to 57.1 µM; activity, negative = inhibition: at the top concentration
% is scaled to controls: 0 for no effect and ±100 for the full control effect.

| Compound | AC50 | activity, negative = inhibition |
| --- | --- | --- |
| COCCn1c(=O)c(-c2ccc(Cl)cc2)nc2cnc(Nc3ccccc3)nc21 |  | -29.4% |
| Cn1ncc2c(NCCc3ccccc3)nc(Cl)nc21 | 2 µM (active) |  |
| Cc1ccc(CNC(=O)Cc2csc(Nc3nc(=S)[nH]c4ccccc34)n2)cc1 | 1 µM (active) |  |
| Cc1ccccc1NC(=O)CSc1nnc(-c2ccccc2)n1-c1ccccc1 | 3.55 µM (active) |  |
| Cc1ccc(C(=O)N/C(=C\c2ccc(Br)cc2)c2nc(=S)[nH][nH]2)cc1 | 22.4 µM (active) |  |
| CCOC(=O)c1ccc(Nc2nc(-c3cccnc3)nc3ccccc23)cc1 | 11.2 µM (active) |  |
| COc1cccc(NC(=O)COC(=O)c2c3c(nc4ccccc24)CCC(C)C3)c1 (centres undefined) | 3.55 µM (active) |  |
| Cc1nc(SCC(=O)Nc2c(C)n(C)n(-c3ccccc3)c2=O)nc(C)c1C |  | -4.78% [at 11.4 µM] |
| CCCOc1cccc(-c2cc(-c3n[nH]c(=S)n3CC)c3ccccc3n2)c1 | 10 µM (active) |  |
| CCOC(=O)CN(C(=O)CCC(=O)Nc1cc(C)on1)C(C(=O)NC1CCCC1)c1cccnc1 (centres undefined) |  | -13% [at 2.29 µM] |
| CCOc1ccc(C(=O)CN2CCN(S(=O)(=O)c3ccc(F)cc3)CC2)cc1 | 6.31 µM (active) |  |
| COc1ccc(C(=O)N2CCC[C@@]3(CCN(Cc4ccccc4)C3)C2)cc1 | 10 µM (active) |  |
| COc1cc(CNC(C)(C)CO)ccc1OCC(=O)Nc1ccc(Br)cc1 |  | 0.897% [at 2.29 µM] |
| CCc1cccc(N(C)C(N)=Nc2cccc3ccccc23)c1 |  | -18% |
| Cc1cc(Cl)ccc1OCC(=O)Nc1nc(N)nc(N)n1 |  | -4.83% [at 11.4 µM] |
| COc1ccc2oc(=O)c(C(=O)Oc3ccc(NC(C)=O)cc3)cc2c1 |  | -13.8% |
| CCOC(=O)N1CCN(C(=O)c2ccc(Cl)c(S(=O)(=O)N3CCOCC3)c2)CC1 |  | -3.04% [at 2.29 µM] |
| NC(=O)C[C@H](NC(=O)Cc1ccc(O)cc1O)C(=O)O | inactive |  |
| CCNc1ncc2nc(-c3cc(F)cc(F)c3)c(=O)n(CCC#N)c2n1 |  | -5.56% |
| O=C(NC(=S)Nc1ccc2c(c1)OCO2)c1ccccc1 | 0.631 µM (active) |  |
| CC(C)c1cc(C(F)(F)F)nc(NNc2nc(C(C)C)cc(C(F)(F)F)n2)n1 | 3.16 µM (active) |  |
| CCOC(=O)CC(NC(=O)c1cccs1)c1ccc(OCC)cc1 (centres undefined) |  | -4.62% |
| CC1(CCC(=O)OC2CCCCC2)OCCO1 |  | -7.62% [at 11.4 µM] |
| COC(=O)N1CCC2(CCCN(Cc3ccccc3)C2)CC1 |  | -29% |
| COCCn1nc2cc(C(=O)NCC34CC5CC(CC(C5)C3)C4)ccc2c1OC |  | -1.55% [at 2.29 µM] |
| CCCN(CCC)CCCNC(=O)c1ccc2c(c1)N(CC)C(=O)c1ccccc1S2=O (centres undefined) |  | -23.9% |
| CCS(=O)(=O)N1CCC(C(=O)NCC2CCCO2)CC1 (centres undefined) |  | 1.97% |

| Compound | AC50 | activity, negative = inhibition |
| --- | --- | --- |
| CNc1ccnc(-c2ccccc2CN(C)C)n1 |  | -20.8% |
| O=C(c1csnn1)N1CCC2(CC1)CN(Cc1cc(C(F)(F)F)cc(C(F)(F)F)c1)C2 |  | -23.4% |
| CC(C)n1nnnc1-c1cc(Cl)cc(Cl)c1 |  | 11.3% [at 2.29 µM] |
| COc1ccc(-n2c(=O)c(-c3ccccc3)nc3cnc(N4CCNCC4)nc32)cc1 |  | -7.64% |
| CC(C)(C)C(=O)[C@H]1[C@H](c2ccccc2)[C@@]2(N=C(c3ccccc3)OC2=O)C2c3ccccc3C=NN21 (some centres undefined) |  | -20.3% [at 2.29 µM] |
| O=C(NCc1ccccc1)c1sc(=S)n2c1[nH]c(=O)c1ccccc12 | 3.98 µM (active) |  |
| COc1ccc2oc(-c3ccc(C)c(NC(=O)c4ccc(N5CCOCC5)c([N+](=O)[O-])c4)c3)nc2c1 | 6.31 µM (active) |  |
| CC(C)NC(=O)N1CCCC2(CCN(C(=O)c3ccncc3)CC2)C1 | 15.8 µM (active) |  |
| CCOc1cc(/C=C2\N=C(C)OC2=O)cc(Br)c1OCC(=O)OC | 10 µM (active) |  |
| O=c1[nH][nH]c(C(F)(F)F)c1C=Nc1cccc(Cl)c1 |  | -6.64% |
| O=C(Nc1ccccc1)N(Cc1ccccc1)CC(O)C(F)(F)F (centres undefined) |  | -16% |
| C=CCOC(=O)/C(=C\c1cccc2ccccc12)NC(=O)c1ccccc1 | 0.2 µM (active) |  |
| Cc1ccccc1CSc1nnc(-c2cccs2)n1Cc1ccco1 | 4.47 µM (active) |  |
| Cc1ccc(C(=O)O/N=C/c2c(Cl)n(C)c3ccccc23)cc1 | inactive |  |
| Cn1c(=O)c2[nH]c(/N=N\N3CCN(CCO)CC3)nc2n(C)c1=O |  | -17% [at 11.4 µM] |
| O=C(NNc1cccc(Cl)n1)Nc1ccccc1Cl | 12.6 µM (active) |  |
| FC(F)(F)c1cc(-c2ccco2)nc(NCc2cccs2)n1 | 25.1 µM (active) |  |
| COc1ccc(NC(=O)C2CCN(C(=O)c3cccs3)CC2)c(OC)c1 | 28.2 µM (active) |  |
| CC(=O)N(/N=C/c1cccc(C)c1)c1nc(-c2ccc(Br)cc2)cs1 |  | -11.8% |
| COc1ccc(Cl)cc1NC(=O)C12CCC(C)(C(=O)O1)C2(C)C (centres undefined) | 15.8 µM (active) |  |
| Cc1cccc(C)c1OCC(O)CNC(C)(C)C (centres undefined) |  | -9.33% |
| COc1ccc(CC(=O)NCCN2CCCC2)cc1 |  | 0.907% |
| CCOc1ccc(/C=C/C(=O)Nc2ccc(OC)cc2[N+](=O)[O-])cc1 |  | -0.704% |
| COc1ccc(NC(=O)COc2ccc(CNCCCN3CCOCC3)cc2OC)cc1 |  | -19.4% |
| O=C(Nc1nnc(SCc2ccc(Cl)cc2Cl)s1)C1COc2ccccc2O1 (centres undefined) | 4.47 µM (active) |  |
| CN1CC(c2ccccn2)C2(SC(=S)N(Cc3ccccc3)C2=O)C12C(=O)Nc1ccccc12 (centres undefined) | 4.47 µM (active) |  |
| CC(=O)NCCNc1ncnc2ccc(-c3ccccc3Cl)cc12 | 15.8 µM (active) |  |
